# Experimental data taken from PubChem BioAssay (NCI).
# Compounds without any hit were thinned out: in the full panel of roughly 79,000, 15% have a hit. Values without a mark were called inactive. Activity calls are given as the source filed them. Rule as the data show it: active = growth inhibition above about 70%; inactive = the rest.
# Legend:
# [1] = NCI Yeast Anticancer Drug Screen. Data for the rad52 strain (AID 147);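 also: 0% = growth of vehicle-treated control cultures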; conditions: S. cerevisiae rad52 mutant growth inhibition, active compounds read high
# How it was run: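 Here a repair-compromised yeast strain receives each compound; its growth is then quantified and normalised to vehicle-only controls.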
# [2] = NCI Yeast Anticancer Drug Screen. Data for the wt1 strain (AID 149);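 also: 0% = growth of vehicle-treated wt1 cultures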; conditions: S. cerevisiae wt1 strain (SPY 50644) growth inhibition, active compounds read high
# How it was run: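 The wt1 strain was treated with compounds, and growth was compared with vehicle-treated cultures to give inhibition.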
# [3] = NCI Yeast Anticancer Drug Screen. Data for the mgt1 strain (AID 153); conditions: S. cerevisiae mgt1 mutant growth inhibition, active compounds read high
# How it was run: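 Measured: inhibition of mgt1 yeast growth by compound, normalized to vehicle-treated cultures.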
# [4] = NCI Yeast Anticancer Drug Screen. Data for the rad50 strain (AID 155);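 also: 0% = growth of vehicle-only cultures of the same strain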; conditions: S. cerevisiae rad50 strain growth inhibition, active compounds read high
# How it was run: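 Cells are treated with compound, grown, and their growth is then scored against vehicle-only cultures of the same repair-deficient yeast strain.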
# [5] = NCI Yeast Anticancer Drug Screen. Data for the mec2-1 strain (AID 157); conditions: S. cerevisiae mec2-1 strain, active compounds read high
# How it was run: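 Using mec2-1 yeast: add compound, measure growth, express inhibition versus vehicle-treated cultures.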
# [6] = NCI Yeast Anticancer Drug Screen. Data for the rad14 strain (AID 159);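 also: 0% = growth of vehicle-treated control cultures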; conditions: S. cerevisiae rad14 strain growth inhibition, active compounds read high
# How it was run: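 Readout: yeast growth inhibition, referenced to vehicle-only cultures. Strain bears a defined alteration in DNA damage repair.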
# [7] = NCI Yeast Anticancer Drug Screen. Data for the sgs1 mgt1 strain (AID 161);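 also: 0% = growth of cultures given vehicle only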; conditions: S. cerevisiae sgs1 mgt1 strain, active compounds read high
# How it was run: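 Percent growth inhibition was derived by comparing compound-exposed mutant yeast with vehicle-exposed cultures. The strain carries alterations in DNA damage repair.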
# [8] = NCI Yeast Anticancer Drug Screen. Data for the CLN2oe strain (AID 163);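 also: 0% = growth of vehicle-only control cultures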; conditions: S. cerevisiae CLN2oe strain, active compounds read high
# How it was run: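 Whole-cell yeast growth assay. A strain engineered for altered cell-cycle control received compound, and inhibition relative to vehicle-treated cultures was recorded.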
# [9] = NCI Yeast Anticancer Drug Screen. Data for the cln2 rad14 strain (AID 165);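 also: 0% = growth equal to vehicle treated cultures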; conditions: S. cerevisiae cln2 rad14 strain, active compounds read high
# How it was run: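 Yeast strain cln2 rad14, bearing defects in cell cycle control and DNA repair, serves as the test system; values reflect growth inhibition compared with vehicle.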
# [10] = NCI Yeast Anticancer Drug Screen. Data for the bub3 strain (AID 167); conditions: S. cerevisiae bub3 mutant strain, active compounds read high
# How it was run: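 Part of a panel of yeast mutants defective in DNA damage repair or cell cycle regulation. Each strain is grown with compound, and inhibition is calculated relative to solvent-treated cultures.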
# [11] = NCI Yeast Anticancer Drug Screen. Data for the wt2 strain (AID 169);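 also: 0% = growth of vehicle-treated yeast cultures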; conditions: S. cerevisiae wt2 strain growth inhibition, active compounds read high
# How it was run: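 Treated yeast vs. vehicle-treated yeast: growth inhibition determined.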
# [12] = NCI Yeast Anticancer Drug Screen. Data for the mlh1 strain (AID 171);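 also: 0% = growth of vehicle-treated control cultures of the same strain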; conditions: S. cerevisiae mlh1 strain growth inhibition, active compounds read high
# How it was run: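 A yeast strain with a defined genetic lesion serves as the test organism. Cultures receive compound or vehicle, and growth is measured.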
# [13] = NCI Yeast Anticancer Drug Screen. Data for the sgs1 strain (AID 173);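 also: 0% = growth of vehicle-only control cultures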; conditions: S. cerevisiae sgs1 mutant, active compounds read high
# How it was run: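 A genetically defined yeast mutant is incubated with the test compound, and its growth is compared to that of the same strain given vehicle.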
# [14] = NCI Yeast Anticancer Drug Screen. Data for the mlh1 rad18 strain (AID 175); conditions: S. cerevisiae mlh1 rad18 strain growth inhibition, active compounds read high
# How it was run: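 Steps: expose repair-defective yeast to compound; measure growth; express inhibition against vehicle-treated controls.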
# [15] = NCI Yeast Anticancer Drug Screen. Data for the rad18 strain (AID 177); conditions: S. cerevisiae rad18 mutant growth inhibition, active compounds read high
# How it was run: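 Measured value is growth inhibition of a yeast strain bearing a DNA repair alteration, referenced to vehicle-treated cells.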
# [16] = at 5.0 µM (retest, dose inferred, filed as 0.5)
# [17] = at 50.0 µM (retest, dose inferred, filed as 5.0)
smiles,measurement,setting,value
CCCCOC(=O)N[C@H]1CCc2cc(OC)c(OC)c(OC)c2-c2ccc(SC)c(=O)cc21,growth inhibition,[1]; at 1.2 µM,-2%
same,growth inhibition,[1]; at 3.7 µM,1%
same,growth inhibition,[1]; at 11.0 µM,6%
same,growth inhibition,[1]; at 33.0 µM,36%
same,growth inhibition,[1]; at 100.0 µM,77% (active)
same,growth inhibition,[2]; at 1.2 µM,-2%
same,growth inhibition,[2]; at 3.7 µM,-3%
same,growth inhibition,[2]; at 11.0 µM,-4%
same,growth inhibition,[2]; at 33.0 µM,3%
same,growth inhibition,[2]; at 100.0 µM,55%
same,growth inhibition,[3]; at 1.2 µM,-5%
same,growth inhibition,[3]; at 3.7 µM,-3%
same,growth inhibition,[3]; at 11.0 µM,-1%
same,growth inhibition,[3]; at 33.0 µM,49%
same,growth inhibition,[3]; at 100.0 µM,77% (active)
same,growth inhibition,[4]; at 1.2 µM,1%
same,growth inhibition,[4]; at 3.7 µM,6%
same,growth inhibition,[4]; [16],-15%
same,growth inhibition,[4]; at 11.0 µM,14%
same,growth inhibition,[4]; at 33.0 µM,51%
same,growth inhibition,[4]; [17],52%
same,growth inhibition,[4]; at 50.0 µM,82.5% (active)
same,growth inhibition,[4]; at 100.0 µM,81% (active)
same,growth inhibition,[5]; at 1.2 µM,-6%
same,growth inhibition,[5]; at 3.7 µM,-3%
same,growth inhibition,[5]; [16],-19%
same,growth inhibition,[5]; at 11.0 µM,-2%
same,growth inhibition,[5]; at 33.0 µM,15%
same,growth inhibition,[5]; [17],48%
same,growth inhibition,[5]; at 50.0 µM,53%
same,growth inhibition,[5]; at 100.0 µM,81% (active)
same,growth inhibition,[6]; at 1.2 µM,-1%
same,growth inhibition,[6]; at 3.7 µM,2%
same,growth inhibition,[6]; at 11.0 µM,7%
same,growth inhibition,[6]; at 33.0 µM,49%
same,growth inhibition,[6]; at 100.0 µM,84% (active)
same,growth inhibition,[7]; [16],3%
same,growth inhibition,[7]; [17],-13%
same,growth inhibition,[7]; at 50.0 µM,82.5% (active)
same,growth inhibition,[8]; at 1.2 µM,-2%
same,growth inhibition,[8]; at 3.7 µM,-5%
same,growth inhibition,[8]; at 11.0 µM,-1%
same,growth inhibition,[8]; at 33.0 µM,30%
same,growth inhibition,[8]; at 100.0 µM,79% (active)
same,growth inhibition,[9]; [16],-17%
same,growth inhibition,[9]; [17],60%
same,growth inhibition,[9]; at 50.0 µM,58.3%
same,growth inhibition,[10]; at 1.2 µM,-9%
same,growth inhibition,[10]; at 3.7 µM,-8%
same,growth inhibition,[10]; [16],0%
same,growth inhibition,[10]; at 11.0 µM,-5%
same,growth inhibition,[10]; at 33.0 µM,2%
same,growth inhibition,[10]; [17],55%
same,growth inhibition,[10]; at 50.0 µM,77.8% (active)
same,growth inhibition,[10]; at 100.0 µM,81% (active)
same,growth inhibition,[11]; at 1.2 µM,-2%
same,growth inhibition,[11]; at 3.7 µM,-3%
same,growth inhibition,[11]; at 11.0 µM,-1%
same,growth inhibition,[11]; at 33.0 µM,29%
same,growth inhibition,[11]; at 100.0 µM,86% (active)
same,growth inhibition,[12]; at 1.2 µM,-4%
same,growth inhibition,[12]; at 3.7 µM,-3%
same,growth inhibition,[12]; at 11.0 µM,2%
same,growth inhibition,[12]; at 33.0 µM,27%
same,growth inhibition,[12]; at 100.0 µM,90% (active)
same,growth inhibition,[13]; at 1.2 µM,-3%
same,growth inhibition,[13]; at 3.7 µM,-5%
same,growth inhibition,[13]; at 11.0 µM,2%
same,growth inhibition,[13]; at 33.0 µM,38%
same,growth inhibition,[13]; at 100.0 µM,89% (active)
same,growth inhibition,[14]; [16],-12%
same,growth inhibition,[14]; [17],47%
same,growth inhibition,[14]; at 50.0 µM,92.9% (active)
same,growth inhibition,[15]; at 1.2 µM,-1%
same,growth inhibition,[15]; at 3.7 µM,0%
same,growth inhibition,[15]; at 11.0 µM,7%
same,growth inhibition,[15]; at 33.0 µM,26%
same,growth inhibition,[15]; at 100.0 µM,80% (active)
